The first assay addresses T1, Arginase-2, mitochondrial (Homo sapiens) (UniProt P78540).
T1 sequence (whole entry): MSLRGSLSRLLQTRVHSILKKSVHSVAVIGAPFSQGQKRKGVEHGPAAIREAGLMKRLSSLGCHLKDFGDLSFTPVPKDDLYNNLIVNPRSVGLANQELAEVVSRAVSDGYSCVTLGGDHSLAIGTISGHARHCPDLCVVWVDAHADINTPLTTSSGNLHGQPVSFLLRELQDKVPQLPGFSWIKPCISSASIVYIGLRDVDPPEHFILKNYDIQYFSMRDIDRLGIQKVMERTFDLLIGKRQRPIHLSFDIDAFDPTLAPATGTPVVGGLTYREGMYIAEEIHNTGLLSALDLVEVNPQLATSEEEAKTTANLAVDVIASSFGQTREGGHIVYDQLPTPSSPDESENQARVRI
The assay can be described thus: in vitro enzyme assay to detect the production of urea directly proportional to the activity of Arginase II. It is filed as functional. The arrangement: scale not given: in the data most compounds retested in dose-response had high values. The settings on record: 33.3 µM.
In the case of `Cc1nc(CN2C(=O)COC3(CCN(Cc4ccco4)CC3)C2C)cs1` (stereo not drawn), the Percent Effect was -3.19%.
In the case of `COc1cccc(S(=O)(=O)CCN2CCC3(CC2)OCCO3)c1`, the Percent Effect was determined as 5.21%.
`CNC(=O)NC(=O)CN1CCC(c2cccc(F)c2)C1` (stereo not drawn): the Percent Effect was found to be 2.3%.
On to `N#Cc1ccc(CNCC(C(=O)N2CCOCC2)c2ccccc2)cc1` (stereo not drawn), for which the Percent Effect is -75.9%.
On to `Cc1ccccc1CNc1nc(O)cc(C2CC(=O)N(C)C2)n1` (stereo not drawn), for which the Percent Effect was found to be 4.87%.
Take `COc1cccn(CC(=O)N(C)Cc2ccoc2)c1=O`: the Percent Effect came to 0.399%.
Take `CC(NCc1ccc(F)cc1)c1ccc(OCC(=O)NC2CC2)cc1` (stereo not drawn): the Percent Effect was -7.1%.
The same measure, in the same setting: the result for `COc1c(C)cnc(CN2CCCCC2Cn2nc(C)nc2C)c1C` (stereo not drawn) reads 5.32%.
As for `O=C1NCCN1C1CCN(Cc2nc(-c3ccoc3)no2)CC1`, the Percent Effect is -2.85%.
For `Cc1cnc(N2CCCC3(CCN(Cc4csc(C)n4)C3=O)C2)nc1` (stereo not drawn), the Percent Effect is -54.3%.
The same measure, in the same setting: the result for `CCS(=O)(=O)N(C)c1ccc(C(=O)N2CCCC(C)C2)cc1` (stereo not drawn) reads 0.883%; that for `CC(=O)Nc1nc(C(=O)N2CCCC2c2noc(C)n2)cs1` (stereo not drawn), 2.13%.
`Cc1cccc(NC(=O)N2CCCn3cnc(CN4CCCC4)c3C2)c1`: the Percent Effect was found to be 0%.
On to `Cc1cc(C(F)(F)F)nn1CC(C)C(=O)Nc1ccncc1` (stereo not drawn), for which the Percent Effect was -2.64%.
For `CNC(=O)c1ccc(OC2CCN(S(C)(=O)=O)CC2)c(Cl)c1`, the Percent Effect was found to be 2.65%.
On to `Cc1nnc(N2C[C@H](C(=O)NCC3CC3)[C@@H]3CCO[C@@H]3C2)s1`, for which the Percent Effect was -3.23%.
With `CCOc1nnc(CNC2CCCN(c3ccc(C)nn3)C2)s1` (stereo not drawn), the Percent Effect was -8.02%.
Take `CC(C)NC(=O)N1CCN(S(=O)(=O)C2CC2)CC2(CC(=O)N(C)C2)C1` (stereo not drawn): the Percent Effect was -5.81%.
For `Cc1noc(CN2CCN(CC(C)O)CC2)n1` (stereo not drawn), the Percent Effect is 1.25%.

For the next assay, the target named is T2, Proteasome subunit beta (Trypanosoma cruzi) (UniProt O96673).
T2 sequence (whole entry): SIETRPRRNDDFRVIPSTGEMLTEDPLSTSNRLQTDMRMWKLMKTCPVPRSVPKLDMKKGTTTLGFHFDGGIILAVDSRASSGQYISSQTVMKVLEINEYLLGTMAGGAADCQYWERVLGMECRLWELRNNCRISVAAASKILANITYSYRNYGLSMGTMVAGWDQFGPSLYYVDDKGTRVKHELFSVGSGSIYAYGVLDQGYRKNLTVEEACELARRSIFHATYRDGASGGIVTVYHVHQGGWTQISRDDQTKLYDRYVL
Nature of the assay: Trypanosoma cruzi proteasome chymotrypsin-like activity (TcProtChymo) assay. It is filed as functional. Further details: scale not given: in the data most compounds retested in dose-response had high values. The conditions noted are these: 9.37 µM.
With `N#Cc1ccc(N2CCCN(C(=O)CC3CCCO3)CC2)cc1` (stereo not drawn), the Percent Effect is -2.34%.
The same measure, in the same setting: next, `O=c1ccc(-c2cccs2)nn1CN1CCN(Cc2ccccc2)CC1`: 11.7%.
Consider `Cc1ccc(C(=O)NS(=O)(=O)c2cc(Cl)ccc2Cl)c(=O)[nH]1`, for which the Percent Effect worked out at 4.67%.
Regarding `Cc1nccn1C1CCCN(C(=O)c2cc(O)nc3ccccc23)C1` (stereo not drawn), the Percent Effect is -4.34%.
In the case of `CCCc1n[nH]c(C2CN(C(=O)c3cc(F)ccc3OC)CCO2)n1` (stereo not drawn), the Percent Effect turned out to be 3.3%.
`Cc1cnn(CC2CCCN2CCCc2nc3ccccc3o2)c1` (stereo not drawn): the Percent Effect worked out at 6.82%.
As for `CC(=O)N1CC(Cc2nccc3ccn(C)c23)C1`, the Percent Effect came to 22.6%.
For `CC(c1ccc(Cl)cc1)N1CCN(CCNS(C)(=O)=O)CC1` (stereo not drawn), the Percent Effect was found to be 10.7%.
Turning to `CCn1ccnc1-c1nc2cc(S(=O)(=O)N3CCCC3)ccc2n1C`, the Percent Effect stood at 4.97%.
For `Cc1ccc(CNCc2ccc(-n3nc(C)cc3C)nc2)cc1`, the Percent Effect was found to be 11.4%.
For `CC(C)Oc1cccc(C(=O)C2CCCN(C(=O)c3ccccn3)C2)c1` (stereo not drawn), the Percent Effect worked out at 14.3%.
On the same count and under the same terms, next, `CCCS(=O)(=O)N1CCOCC2(CCN(c3ccccn3)C2)C1` (stereo not drawn): 3.88%; `CC(C)Oc1cccc(CNC(=O)NC(C)(C(=O)O)c2ccco2)c1` (stereo not drawn): -2.79%; `O=C(Nc1cccc(CN2CCOC2=O)c1)N1CCSCC1`: 23.3%.
In the case of `Cc1cc(C)cc(NC(=O)CN2CCCC(n3cncn3)C2)c1` (stereo not drawn), the Percent Effect amounted to 1.44%.
Still for that read-out and setting: next, `Cc1ncsc1CN1CC[C@H]2C(=O)N(c3ccccc3)CCO[C@H]2C1`: 16.5%; `CCc1nccn1C1CCCN(C(=O)c2ccc3c(c2)OCO3)C1` (stereo not drawn): 1.01%.
`CCN(CC)CC(=O)NCCc1csc(N2CCCC2)n1`: the Percent Effect is 5.41%.
With `COc1cc(NC(=O)c2cc(C)sc2C)c(C(=O)N(C)C)cc1OC`, the Percent Effect was 19.1%.
The same measure, in the same setting: next, `O=C(Cn1ccc2sccc2c1=O)NCc1ccc2c(c1)OCO2`: 4.53%; `Cc1nc(CN2C(=O)COC3(CCN(Cc4ccco4)CC3)C2C)cs1` (stereo not drawn): 15.8%; `COc1cccc(S(=O)(=O)CCN2CCC3(CC2)OCCO3)c1`: 6.45%.
In the case of `CNC(=O)NC(=O)CN1CCC(c2cccc(F)c2)C1` (stereo not drawn), the Percent Effect is -2.51%.
Same read-out and setting: next, `N#Cc1ccc(CNCC(C(=O)N2CCOCC2)c2ccccc2)cc1` (stereo not drawn): 4.16%; `Cc1ccccc1CNc1nc(O)cc(C2CC(=O)N(C)C2)n1` (stereo not drawn): 13.1%.
On to `COc1cccn(CC(=O)N(C)Cc2ccoc2)c1=O`, for which the Percent Effect amounted to 2.48%.
With `CC(NCc1ccc(F)cc1)c1ccc(OCC(=O)NC2CC2)cc1` (stereo not drawn), the Percent Effect is 18%.
On to `COc1c(C)cnc(CN2CCCCC2Cn2nc(C)nc2C)c1C` (stereo not drawn), for which the Percent Effect was 14.8%.
For `O=C1NCCN1C1CCN(Cc2nc(-c3ccoc3)no2)CC1`, the Percent Effect was found to be 4.56%.

The record behind these values is ChEMBL document CHEMBL3988442, “University of Dundee, Small-Polar-MMV Screening Library” (2021).
